High-throughput results deposited in PubChem by National Center for Advancing Translational Sciences (NCATS).
NS1 function inh = inhibitors of influenza NS1 protein function; Potency, µM (titrated, usually from 46.1 µM), inactives show top-dose activity, positive = more growth; 270,000 tested, 0.4% active; calls by dose curve; also: potency is read from the fitted curve at half-maximal effect; actives are rising curves; nearly all actives have a fitted effect of over 50% in size
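OD600 was taken as the measure of yeast growth restored by compound in an NS1-expressing S. cerevisiae strain. Cells had been washed out of glucose medium and diluted 1:100 into galactose -URA medium, pH 6.0.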
Pf growth 48h = inhibits P. falciparum growth in the first generation, 48 h; P. falciparum luciferase growth in erythrocytes, 48 h; AID 504832; Potency, µM (highest dose often 28.7 µM), for inactives: at the highest dose activity change, negative = inhibition, actives largely listed as inhibitors; 310,000 tested, 5.9% active; also: potency is read from the fitted curve at half-maximal effect; % is scaled to controls: 0 for no effect and ±100 for the full control effect
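Here the parasites carry a stable luciferase gene and grow inside erythrocytes in Albumax-based RPMI medium with compound for one erythrocytic cycle. Activity is scored as loss of luminescent signal.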
Cycloheximide cs = affects cycloheximide protein synthesis inhibition readout, counter-screen; max response, %; cell reporter, cycloheximide protein synthesis inhibition counterscreen; 300,000 tested, 12% active; in the data active = max response mostly above about 13%, no sharp cut-off; inactive = mostly below about 14%; also: read at 38.3 µM for the half of the compounds with a filed dose; 0% is about no effect
Pf growth 96h = inhibits malaria parasite growth, 96 h | P. falciparum luciferase reporter growth, 96 h | Potency, µM (series often up to 28.7 µM), for the others: at the top dose activity change, negative = inhibition, actives largely listed as inhibitors | 320,000 tested, 6.9% active; also: potency is read from the fitted curve at half-maximal effect; % is scaled to controls: 0 for no effect and ±100 for the full control effect
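P. falciparum expressing integrated firefly luciferase grown in erythrocytes (2% hematocrit, 0.05% parasitemia final) with compounds for 96 hours at 37 C, 5% CO2. Growth inhibition read as loss of luminescence after adding luciferase detection reagent.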
Shiga inhibitor = blocks Shiga toxin action in Vero cells; 290,000 tested, 9.2% active; AID 2315; inhibition, % at 38.7 µM; Vero cells, Shiga toxin protein synthesis inhibition reporter; in the data active = inhibition mostly above about 28%, no sharp cut-off; inactive = mostly below about 43%; also: 0% is about no effect
* hit, by the source's call. Most compounds without a hit are left out; they make up all but 21% or so of the library. Unless noted, calls follow the shape of the dose curve; as a rule, active = well fitted inhibition curve with a large enough effect; inconclusive = small, poorly fitted or top-dose-only effect, or another doubt; inactive = no such curve, though single readings can be large or run the other way.

Results for N/C(=N\OC(=O)c1cccc2ccccc12)c1ccncc1 ?
NS1 function inh: -4%; Pf growth 48h: inconclusive; Cycloheximide cs: 45*; Pf growth 96h: inconclusive; Shiga inhibitor: 67*

Results for Cn1c(-c2ccccc2)cc(=O)c2ccccc21 ?
NS1 function inh: -21%; Pf growth 48h: 11%; Cycloheximide cs: 2; Pf growth 96h: 23%; Shiga inhibitor: -5

How did CC(=O)c1cc2c(ccc3ccccc32)oc1=O do in these assays?
NS1 function inh: -12%; Pf growth 48h: 10%; Cycloheximide cs: 2; Pf growth 96h: 2.3µM*; Shiga inhibitor: -3

What do the screens show for `Fc1ccc(-c2nnc(-c3ccc(F)cc3)o2)cc1`?
NS1 function inh: 1%; Pf growth 48h: 100%; Cycloheximide cs: 28*; Pf growth 96h: inconclusive; Shiga inhibitor: 26

What do the screens show for `CCCCc1ccc(NC(=O)CC(C)C)cc1`?
NS1 function inh: -35%; Pf growth 48h: inconclusive; Cycloheximide cs: 29*; Pf growth 96h: 22%; Shiga inhibitor: 66*

What do the screens show for `COc1ccc(/C=C2/CC/C(=C\c3ccc(OC)c(OC)c3OC)C2=O)c(OC)c1OC`?
NS1 function inh: 0%; Pf growth 48h: inconclusive; Cycloheximide cs: -2; Pf growth 96h: 29%; Shiga inhibitor: -4

How did CC(C)C[C@H](NC(=O)c1[nH]cnc1C(=O)Nc1ccc(CNC(=O)OC(C)(C)C)cc1)C(=O)OCc1ccccc1 do in these assays?
NS1 function inh: -3%; Pf growth 48h: 12µM*; Cycloheximide cs: -1; Pf growth 96h: inconclusive; Shiga inhibitor: -4

Results for Cc1ccc(NC2CCCN(C(=O)CN3C(=O)CSC3=O)C2)cc1C (centres undefined) ?
NS1 function inh: 16%; Pf growth 48h: 1%; Cycloheximide cs: -2; Pf growth 96h: 9%; Shiga inhibitor: -4

What do the screens show for `O=C(N/N=C/c1ccc2c(c1)OCO2)C(O)c1ccccc1` (centres undefined)?
NS1 function inh: 12%; Pf growth 48h: 70%; Cycloheximide cs: 59*; Pf growth 96h: inconclusive; Shiga inhibitor: 54*

How did CC(=O)NC(Cc1cccc(C)c1)C(=O)NC1CCN(C(=O)NCc2ccccc2)CC1 (centres undefined) do in these assays?
NS1 function inh: 1%; Pf growth 48h: 2%; Cycloheximide cs: -6; Pf growth 96h: -2%; Shiga inhibitor: 16

What do the screens show for `O=C(C[n+]1ccccn1)c1ccccc1`?
NS1 function inh: inconclusive; Pf growth 48h: 10%; Cycloheximide cs: 15*; Pf growth 96h: inconclusive; Shiga inhibitor: 40*

Results for O=c1c(C=NCCCn2ccnc2)c(-c2ccccc2)[nH]n1-c1nc2ccccc2s1 ?
NS1 function inh: 12%; Pf growth 48h: 10µM*; Cycloheximide cs: -2; Shiga inhibitor: 2

Results for Cc1c(NC(=O)COC(=O)/C=C/c2cccc(Cl)c2)c(=O)n(-c2ccccc2)n1C ?
Pf growth 48h: -14%; Pf growth 96h: 3%

What do the screens show for `Cc1ccc2oc(-c3cccc(NC(=O)Cc4cccs4)c3)nc2c1`?
NS1 function inh: -10%; Pf growth 48h: 16%; Cycloheximide cs: 14; Pf growth 96h: 26%; Shiga inhibitor: -2

What do the screens show for `CCN(C(C)=O)N(CC)c1nc(Cl)nc(NC(C)C)n1`?
NS1 function inh: 4%; Pf growth 48h: -16%; Cycloheximide cs: -3; Pf growth 96h: inconclusive; Shiga inhibitor: -10

Results for COCCN(C(=O)Cc1cccs1)C(C(=O)NC1CCCC1)c1cc(OC)c(OC)c(OC)c1 (centres undefined) ?
NS1 function inh: -36%; Pf growth 48h: 41%; Cycloheximide cs: 49*; Pf growth 96h: 20%; Shiga inhibitor: 111*

How did Cc1ccc(S(=O)(=O)N(C)C)cc1NC(=O)CCCNC(=O)c1ccc(Cl)cc1 do in these assays?
NS1 function inh: 4%; Pf growth 48h: inconclusive; Cycloheximide cs: -3; Pf growth 96h: -8%; Shiga inhibitor: 5

How did O=C(Nc1ccn(-c2ccccc2)n1)c1ccccc1Br do in these assays?
NS1 function inh: -9%; Pf growth 48h: 111%; Cycloheximide cs: 38*; Pf growth 96h: 186%; Shiga inhibitor: 50*

How did CC(OC(=O)c1ccc(CN2CCCC2=O)cc1)C(=O)Nc1ccc(Cl)cc1 (centres undefined) do in these assays?
Pf growth 48h: -20%; Pf growth 96h: -6%

What do the screens show for `Cc1cccc(NS(=O)(=O)c2ccc(-c3cnc(C4CC4)o3)cc2)c1C`?
NS1 function inh: -79%; Pf growth 48h: inconclusive; Cycloheximide cs: -13; Pf growth 96h: 6.6µM*; Shiga inhibitor: -15

What do the screens show for `CCOC(=O)c1sc(NC(=O)c2cc3n(n2)C(C(F)(F)F)CC(c2cccs2)N3)c(C(=O)OCC)c1C` (centres undefined)?
NS1 function inh: 7%; Pf growth 48h: inconclusive; Cycloheximide cs: -3; Pf growth 96h: inconclusive; Shiga inhibitor: -8
